Test results: the supplement of paper PMC11417369
± gives the standard deviation of the averaged measurements. In all, about 25,000 sequences were measured (“ln(normalized median fluorescence intensity)”: median about 8.6, highest 2% from about 10 on). Only a selection was taken, and the highest values are over-represented in it overall.

system: PfAP2-EXP AP2 domain (GST-tagged); test: gcPBM binding intensity (ln(normalized median fluorescence intensity)); higher = stronger DNA binding
In short: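 Binding intensity is the highest Masliner-normalised natural-log median intensity over replicate spots in either probe orientation. To obtain it, GST-tagged P. falciparum DNA-binding domains made in E. coli were incubated for 1 h on an Agilent 4 × 180k array of primer-extended double-stranded 36-bp intergenic genomic probes plus negative controls. Detection used Alexa488 anti-GST antibody with scanning at 488 nm.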

Sequence | gcPBM binding intensity (ln)
AAATAAAAACATAACAGTACAGTTAACATTTTTATA [XGTACX_site3479] | 8.29 ± 0.35
TTCTTCTGTTTTATTACACACCATTTTGTGTATACA [CACACA_site7059] | 8.96 ± 0.35
TACTTATTGTGATACTTATATTATTTTATGATTAAA [XGTACX_negctrl_site353] | 8.36 ± 0.39
TTATATGGATATACAGTGCATATATACATATAAGTG | 8.61 ± 0.26
AAAGAAAGTACCTTCACACATATAAGAATATAATAT [CACACA_site5214] | 8.6 ± 0.52
AACATTATAAGACACACACACACATATATATATATA [CACACA_site8259] | 10.1 ± 0.39
ATAAAATGAACCTTTTGTACATATATATATATATAT [XGTACX_site4610] | 10.1 ± 0.57
TTTAATCAATGATTTAATGAAAAAAGCAAAAAAAAA [GTGCAC_negctrl_site213] | 8.38 ± 0.45
AATAAATTAATTTTGGGTACATATATATATATATAT [XGTACX_site3807] | 10.2 ± 0.23
AAATTAATATAAATATGTACATAAATAATAAAATAT [XGTACX_site6131] | 8.71 ± 0.5
ATATGTTATATAAATATATATATATATATATATATA [TGCATGCA_negctrl_site594] | 10.1 ± 0.33
ACAATTGAAGAAATACGTACATAAAGAAAAACTAGT [XGTACX_site820] | 9.16 ± 0.51
TATTTATTCTCCAACACACACACATATATTTATATA [CACACA_site7376] | 8.69 ± 0.53
AAAAAAAATACATACACACACACACCCACATATATA [CACACA_site3561] | 8.75 ± 0.65
CATATATATTTTATATGTACATATATATTTTATATA [XGTACX_site8665] | 8.45 ± 0.25
GTAGTAATAAATCTAGTGCATTATATATAACAAAAA [GTGCAC_site9803] | 8.81 ± 0.3
AAATTAAATGTAAGCACACATAAATTATACGCATAT [CACACA_site3335] | 8.6 ± 0.38
TTCATATTTCATATATGTACTTATGTTCAATATAGT [XGTACX_site3811] | 8.31 ± 0.3
ATATTTAAATGGATCACACATATATATATATATATA [CACACA_site5255] | 10.3 ± 0.3
TAAATAATAATAAAATGTACATTATATATGTATATG [XGTACX_site8672] | 8.44 ± 0.36
ATATATATCTTTTGTGTGCACATATATATAATATAT | 8.97 ± 0.24
CATATTCCCCCCCACACACACACACCCATACATACC [CACACA_site2303] | 11.1 ± 0.18

Sequence | gcPBM binding intensity (ln)
TTAAATGTTATATATTGTACATATAATATATGTATT [XGTACX_site1492] | 8.27 ± 0.19
ATATATATAATATATTGTACATATAATATATATATA [XGTACX_site4792] | 9.24 ± 0.042
GGAATTATAATAAATGGTACACATAAAAAAAAAAAA [XGTACX_site8343] | 8.77 ± 0.59
TAAACATAAATATACACACAAACATATATGTATTTT [CACACA_site1214] | 8.51 ± 0.32
AAAAAAAAAAAAAAATGTACATATAAATAAATATAT [XGTACX_site7248] | 8.51 ± 0.42
ATTTTTGAACGGTACAGTACAGAATTTAATTAACCC [XGTACX_site47] | 9.13 ± 0.54
AGAATAATACAAAAATGTACATTAATAAAAAGATAG [XGTACX_site780] | 8.99 ± 0.42
TATAATAAAATATTTTGTACGTATATTTTAATATTT [XGTACX_site2582] | 8.32 ± 0.45
TATATACATATATATACACACATATATATATTTTAT [CACACA_site3788] | 8.26 ± 0.4
ATATATATATATATATGTACTTATTAAGATTAAAAA [XGTACX_site61] | 10.2 ± 0.2
ATATATATATATAAATGTACAGATATATTTTTTATT [XGTACX_site5445] | 10.21 ± 0.078
GTATGTATGTATATATGTACACATTATTATTTAATG [XGTACX_site5802] | 8.78 ± 0.11
AAAAAAAAAAAAAAAAGTACATATATATATAATTAT [XGTACX_site7836] | 8.54 ± 0.43
AAAATATATAAACGCACATATATTTATGTATATATA [CACACA_negctrl_site163] | 8.64 ± 0.49
CCATAAAAAGGATACACACACACACCCACATATATA [CACACA_site903] | 8.71 ± 0.45
TATATATACATACATACACACATATATATATATATT [CACACA_site4110] | 8.71 ± 0.4
TTTTTTTTTTTTTTTACACACAAATGTATACTATAT [CACACA_site1787] | 8.46 ± 0.43
CAAAATTGACATGACGCACACAAGTGTAGATATTTT [CACACA_site1250] | 8.57 ± 0.4
TTCATAATAAAAAGGTGTACATATATATATATATAT [XGTACX_site2829] | 10.34 ± 0.085
TTAATTTACATGAACTGTACATAACATTTTTTTAAA [XGTACX_site4672] | 8.38 ± 0.38
TTTTAAAATATATTTGTATATATATATATATATATA [XGTACX_negctrl_site536] | 10.4 ± 0.35
